# Screening results deposited in PubChem BioAssay by The Scripps Research Institute Molecular Screening Center.
# The list is not random: actives were taken first. Their share in the collection is about 2.9%.
# EBNA-1 inh: EBNA-1 DNA-binding inhibitors, primary screen, biochemical, fluorescence polarization. inhibition, % at 14.8 µM. 300,000 tested, 0.34% active; in the data active means inhibition above about 28%
# ZTA DNA inh: counter-screen for EBNA-1 inhibitors: inhibitors of Epstein-Barr virus ZTA. P03206. inhibition, % at 11 µM. 320,000 tested, 0.15% active. ZTA-DNA binding, fluorescence polarization; in the data active means inhibition above about 33%
# PAFAH2 FP inh: PAFAH2 enzyme inhibitors, primary screen, biochemical, fluorescence polarization, human. recombinant PAFAH2, FP-rhodamine activity probe. 340,000 tested, 0.99% active. inhibition, % at 3.39 µM;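 active means inhibition above the mean over all tested compounds plus 3 SD, cut at about 30% in these data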;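 further: inhibitors block probe labeling of enzyme so polarization drops; 0% = enzyme with DMSO and 100% = wells lacking PAFAH2 protein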
# PAFAH1B2 inh: PAFAH1B2 enzyme inhibitors, primary screen, biochemical, fluorescence polarization, human. Platelet-activating factor acetylhydrolase IB subunit alpha2 (Homo sapiens), P68402. recombinant PAFAH1B2, FP-rhodamine activity probe. inhibition, % at 3.39 µM. 340,000 tested, 1.2% active;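 active means inhibition above the mean of all tested compounds plus 3 SD, cut at about 24% in these data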;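 further: 0% = enzyme with DMSO and 100% = wells lacking PAFAH1B2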
# Target sequence (P68402 whole entry, looked up): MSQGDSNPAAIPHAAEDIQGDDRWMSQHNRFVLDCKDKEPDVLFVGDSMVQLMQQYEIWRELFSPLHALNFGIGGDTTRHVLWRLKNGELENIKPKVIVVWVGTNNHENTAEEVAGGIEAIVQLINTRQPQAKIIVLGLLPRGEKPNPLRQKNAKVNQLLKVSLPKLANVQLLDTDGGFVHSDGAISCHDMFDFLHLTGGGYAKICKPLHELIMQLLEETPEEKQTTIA
# PAFAH1B3 inh: PAFAH1B3 enzyme inhibitors, primary screen, biochemical, fluorescence polarization, human. Platelet-activating factor acetylhydrolase IB subunit alpha1 (Homo sapiens), Q15102. recombinant PAFAH1B3, FP-rhodamine probe. inhibition, % at 3.39 µM. 340,000 tested, 0.28% active. AID 492972, 2010;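 active means inhibition above the screen-wide average of all tested compounds plus 3 SD, cut at about 25% in these data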;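 further: 0% = enzyme with DMSO only and 100% = wells lacking PAFAH1B3 protein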
# Target sequence (Q15102 whole entry, looked up): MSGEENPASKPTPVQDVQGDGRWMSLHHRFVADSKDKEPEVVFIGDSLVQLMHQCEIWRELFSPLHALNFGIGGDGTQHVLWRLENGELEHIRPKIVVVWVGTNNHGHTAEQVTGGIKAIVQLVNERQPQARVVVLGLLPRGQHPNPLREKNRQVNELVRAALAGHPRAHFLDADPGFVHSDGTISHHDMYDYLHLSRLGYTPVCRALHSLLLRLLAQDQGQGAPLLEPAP
# rCAG RNA binder: binders of r(CAG) RNA repeats, primary screen, biochemical, fluorescence. 370,000 tested, 1.3% active. AID 651821, 2012. r(CAG) RNA repeat, TO-PRO-1 dye displacement fluorescence. inhibition, % at 3 µM;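 active means inhibition above the plate cutoff, the mean of all test compounds on that plate plus 3 SD, cut at about 35% in these data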;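 further: 0% = DMSO alone and 100% = 100 µM mitoxantrone as full dye displacement; higher means more dye released from RNA so lower well fluorescence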
# rCAG binder conf: small molecules binding CAG repeat RNA – biochemical, fluorescence, confirmation | r(CAG) RNA repeat, TO-PRO-1 dye displacement fluorescence | 4,300 tested, 70% active | shares compounds with rCAG RNA binder | inhibition, % at 3 µM;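 active means inhibition above a per-plate cutoff, the mean inhibition of sample wells plus 3 SD, cut at about 35% in these data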;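 further: loss of TO-PRO-1 fluorescence as compound displaces dye from 1x1 AA loop RNA; 0% = DMSO only wells and 100% = 100 µM mitoxantrone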
# DNA CAG counter: displacement of TO-PRO-1 from CAG DNA duplex, counter-screen for rCAG RNA repeat binder project, biochemical, fluorescence, TO-PRO-1 dye, d(CAG) DNA oligo; inhibition, % at 3 µM; 4,300 tested, 94% active; d(CAG) DNA oligo TO-PRO-1 dye displacement; shares compounds with rCAG RNA binder; AID 652068, 2013;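 active means inhibition above its plate's cutoff, the mean test-well inhibition plus 3 SD, cut at about 4.8% in these data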;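 further: 0% = DNA dye mix with DMSO and 100% = 100 µM mitoxantrone; hits displace the dye from DNA and so lower well fluorescence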
# * marks the source's active call; other numbers are inactive results; · = not tested or not shown.
SMILES,EBNA-1 inh,ZTA DNA inh,PAFAH2 FP inh,PAFAH1B2 inh,PAFAH1B3 inh,rCAG RNA binder,rCAG binder conf,DNA CAG counter
O=C(c1ccccc1Cc1ccccc1)N1CCN(S(=O)(=O)c2ccccc2[N+](=O)[O-])CC1,3,22,4,13,-3,1,·,·
CNc1nc2[nH]c(=O)c3c(c2s1)OC(N)=C(C#N)C3c1ccccc1 (stereo not drawn),1,9,3,8,7,10,·,·
COc1ccc(/C=C2\C(=O)ON=C2c2cccc([N+](=O)[O-])c2)cc1,3,-2,·,·,·,41*,20,6.0*
CCOc1ccc2nc(NS(=O)(=O)Cc3ccccc3)sc2c1,8,-12,10,2,1,44*,29,10*
O=C(O)COc1ccc(NC(=O)c2ccc3c(c2)C(=O)N(Cc2ccccc2)C3=O)cc1,6,-6,-1,-2,1,47*,28,6.2*
Cc1ccc2nc(-c3ccc(Cl)cc3)c(Cc3ccccc3C(F)(F)F)n2c1,·,·,·,·,·,9,·,·
CCCCNC(=O)C[C@H]1C(=O)N(Cc2ccc(OC)cc2)C2=CCCCC[C@@]21C(=O)OC,·,·,·,·,·,10,·,·
COc1ccc(S(=O)(=O)NC(=O)C2(C)CCN2C(=O)C2(c3ccc(Cl)cc3)CCC2)cc1 (stereo not drawn),·,·,·,·,·,46*,35*,6.4*
O=c1c2c(nc3cc(-c4ccccc4Cl)[nH]n13)CCS2,7,3,22,3,4,33,·,·
Cc1ccc(C(=O)Nc2cccc([N+](=O)[O-])c2)cc1S(=O)(=O)Nc1ccc(NC(=O)c2ccccc2)cc1,2,-19,-56,13,-6,55*,41*,21*
COC(=O)C1=C(C)N(Cc2ccccc2C(F)(F)F)C(=NCc2cc(OC)c(OC)c(OC)c2)NC1c1ccc(Cl)cc1 (stereo not drawn),·,·,·,·,·,2,·,·
CC1=C/C(=C(\c2cc(C)c(O)c(Br)c2)c2ccccc2S(=O)(=O)O)C=C(Br)C1=O,9,7,-31,-17,-26,49*,33,9.3*
COc1cc(C(=O)Nc2scc(-c3ccc(C)cc3)c2C(=O)O)cc(OC)c1OC,3,16,3,7,8,50*,76*,39*
Cc1c(Cl)cccc1NC(=O)CSc1nc2ncc(Cl)cc2[nH]1,4,8,0,2,0,2,·,·
Cc1ccc(NC(=O)CC(=O)Nc2ccc(C)c(C)c2)cc1C,-2,0,-8,2,5,1,·,·
N#Cc1c(SCC(=O)Nc2ccc(Cl)cc2Cl)sc2c(O)cc(=O)[nH]c12,0,3,10,1,8,44*,27,13*
Cc1cc(N2CCN(C(=O)OC(C)(C)C)C[C@H]2C)ccc1Br,·,·,·,·,·,2,·,·
CN1C(=O)C[C@@](C#N)(C(=O)N2CCCC2)[C@H]1c1ccccc1,·,·,·,·,·,3,·,·
CCCCN(Cc1ccccc1)S(=O)(=O)c1ccc2[nH]c(=O)oc2c1,7,4,1,23,9,39*,29,8.0*
COc1ccccc1-n1c(SCC(=O)N2CCOCC2)nc(O)cc1=O,4,-15,0,-4,7,7,·,·
